The panel holds about 83,000 compounds, 20% with a hit somewhere; the sample as a whole holds those more often.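 Each cell line was grown in a 96-well plate and treated with one concentration of compound for 48 hours. Values below 10 were considered active.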 A number with no mark means an inactive call. The source made the active and inactive calls.
Each molecule was assayed on COLO 205 colon (assay: NCI-60 one-dose screen, 48 h (100 = growth as untreated, 0 = no growth, -100 = all killed)). Details: 10 µM unless noted.
`Cc1nn(-c2ccccc2)c(Cl)c1/C=C/C(=O)c1ccc(F)cc1` gave a growth of 105%.
With `COc1cc2oc(-c3cccc(C(=O)Nc4ccc(Br)cc4)c3)cc(=O)c2c(OC)c1OC` the growth was 54.4%.
For `CC1=C(C(=O)/C=C/c2c[nH]c3ccccc23)C(c2ccccc2)NC(=S)N1` (stereo not given), the growth was 121%.
Work on `CCCCCN1C=C/C(=C\C(=O)N(C)c2ccc(Oc3ccccc3)cc2)c2ccccc21` yielded a growth of 81.6%.
Molecule `Cn1cc(-c2nc(-c3c[nH]c4c(Cl)nccc34)cs2)c2cc(Br)ccc21` has a growth of 90.4%.
In the case of `COc1ccc(/C=C2\Oc3cc(OCCCN4CCCCC4)ccc3C2=O)cc1OC`, the growth is reported as 98.3%.
In the case of `Cc1cc2nc3c4cc(C=O)ccc4n(CCN(C)C)c3nc2cc1C`, the growth is reported as -15.9% (active).
Molecule `S=c1cc(S)c2cc(Br)ccc2[nH]1` has a growth of 98.8%.
Work on `O=C(/C(=C\c1ccc([N+](=O)[O-])cc1)S(=O)Cc1ccc(Cl)cc1)c1ccc(Cl)cc1` (stereo not given) yielded a growth of 74.7%.
For `COc1cc(CC(=O)c2ccc(O)c(OC)c2)ccc1O`, the growth was 107%.
`O=C(NCCc1ccccc1)Nc1ccc2cc3ccc(NC(=O)NCCc4ccccc4)cc3nc2c1` gave a growth of 10.8%.
`C=C(C)[C@@H]1CC[C@]2(C(=O)N3CCN(C)CC3)CC[C@]3(C)[C@H](CC[C@@H]4[C@@]5(C)C/C(=C/c6cccnc6)C(=O)C(C)(C)[C@@H]5CC[C@]43C)[C@@H]12` showed a growth of 65%.
Work on `COc1cc2nc(-c3ccc(Cl)cc3)cc(OCCCN3CCC(O)CC3)c2cc1OC` yielded a growth of 23.8%.
In the case of `O=S(=O)(NCCNc1nccc(-c2c(-c3cccc(O)c3)nc3occn23)n1)c1ccccc1`, the growth is reported as 34.6%.
With `NC(=NCCCOc1ccc(F)cc1)Nc1ccc(Cl)cc1` the growth was -69.6% (active).
With `C#Cc1cccc(NC(=O)c2cccc(NC(=O)CCl)c2)c1` the growth was -53% [8.25 µM] (active).
`CCN1Cc2nc3sc(C)c(C)c3c(=O)n2C=C1C` was tested, and the growth was 111%.
Work on `O=C1Nc2cc(-c3cccc([N+](=O)[O-])c3)ccc2/C1=C/c1ccc[nH]1` yielded a growth of 85.9%.
For `C[C@H]1[C@H](C)CC[C@]2(C(=O)NCC#CCN3CCN(C)CC3)CC[C@]3(C)C(=CC[C@@H]4[C@@]5(C)Cc6c([nH]c7ccccc67)C(C)(C)[C@@H]5CC[C@]43C)[C@H]12`, the growth was 53.1%.
Work on `COc1cc(/C=C/c2cc(O)c(C(C)=O)c(O)c2)cc2c1O[C@]1(C)CC[C@@H](O)C(C)(C)[C@H]1C2` yielded a growth of 94.5%.
Work on `N#CC1=C(N)Oc2c(cnn2-c2ccc([N+](=O)[O-])cc2[N+](=O)[O-])C1c1ccccc1` (stereo not given) yielded a growth of 111%.
With `COc1ccc(C(=O)c2cc(C)c(OC)c(C)c2)c(OC)c1N(C(=O)CCl)C(=O)CCl` the growth was -39.4% (active).
For `CCC(=O)Oc1ccc(/C(=C(\C)c2ccccc2)c2ccc(OCCN3CCCCC3)cc2)cc1`, the growth was 32.7%.
Work on `Cc1ccc(NC(=O)c2cc(-c3nc4ccccc4s3)c(=O)n(NS(=O)(=O)c3ccc(Cl)cc3)c2N)cc1` yielded a growth of 114%.
With `O=C1Nc2ccc(F)cc2/C1=C\c1c(-c2ccccc2)nc2ccccn12` the growth was 91.9%.
`O=C(NO)c1ccc(-n2nc(-c3ccccc3)c3ccccc32)cc1` was tested, and the growth was 49%.
In the case of `O=C1Nc2ccccc2/C1=C\c1c(-c2ccc(F)cc2)nc2ccccn12`, the growth is reported as 76.6%.
For `Oc1cccc(CCc2ccc(Oc3cc(CCc4cccc(O)c4)cc(O)c3O)cc2)c1`, the growth was 111%.
Molecule `CCCCCCCC(=O)OCC/C=C/C1OC1C1OC(=O)/C=C\C=C\C(=O)N(C(C)=O)C(=O)/C=C(/C)CCC2OC2C1OC(=O)NC(C)=O` (stereo not given) has a growth of 62.3%.
`Cc1ccc(NS(=O)(=O)c2ccc(-c3cnc(C4CC4)o3)cc2)cc1C(F)(F)F` was tested, and the growth was 67.5%.
`CNC(=O)c1cncc(Cn2nc(C)c(NC(=O)c3ccc(COc4ccc(C(F)(F)F)cc4C)cc3)c2C)c1` showed a growth of 66.9%.
With `Cc1cc(C)c(S(=O)(=O)Oc2ccccc2[N+](=O)[O-])c(C)c1` the growth was 22.9%.
`C=C1C(=O)O[C@H]2[C@H]1CC/C(CNC(=O)C(C)c1ccc(CC(C)C)cc1)=C\CC[C@@]1(C)O[C@@H]21` (stereo not given in full) was tested, and the growth was -34.8% (active).
Molecule `NC(=S)N1N=C(c2ccccc2)CC1c1cn(-c2ccccc2)nc1-c1ccc(OCc2ccccc2)cc1` (stereo not given) has a growth of 115%.
`CN1CCN(C(=O)[C@]23CCC(C)(C)C[C@H]2C2=CC[C@@H]4[C@@]5(C)C/C(=C/c6cccnc6)C(=O)C(C)(C)[C@@H]5CC[C@@]4(C)[C@]2(C)CC3)CC1` was tested, and the growth was 42.9%.
